Growth inhibition data for 20 compounds are collected here from PubChem BioAssay (NCI).

Compounds without any hit were thinned out: in the full panel of roughly 79,000, 15% have a hit. Values without a mark were called inactive. Active and inactive are the calls of the source. No stated cut-off is given here; in the data, active means growth inhibition above about 70%; inactive means the rest.

A short description of experiment [1]: NCI Yeast Anticancer Drug Screen. Data for the rad50 strain (AID 155).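 Further: 0% = growth of vehicle-only cultures of the same strain.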 The following applies: S. cerevisiae rad50 strain growth inhibition; at 50.0 µM; hits give high values. The procedure, abridged:
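DNA repair mutant yeast, compound exposure, growth read-out; inhibition is taken relative to vehicle.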

Experiment [2] is described as follows: NCI Yeast Anticancer Drug Screen. Data for the mec2-1 strain (AID 157). To be noted: S. cerevisiae mec2-1 strain, at 50.0 µM, hits give high values. Put shortly: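 Cells of the genetically defined mec2-1 yeast strain are incubated with test compound. Inhibition of growth is calculated against vehicle-treated controls.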
Experiment [3] in a line: NCI Yeast Anticancer Drug Screen. Data for the sgs1 mgt1 strain (AID 161).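 Further: 0% = growth of cultures given vehicle only.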 The following applies: S. cerevisiae sgs1 mgt1 strain, at 50.0 µM, hits give high values. Put shortly: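 Mutant yeast exposed to compound; growth scored against vehicle-only wells.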
Experiment [4] is described as follows: NCI Yeast Anticancer Drug Screen. Data for the cln2 rad14 strain (AID 165).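 Further: 0% = growth equal to vehicle treated cultures.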 The following applies: S. cerevisiae cln2 rad14 strain, at 50.0 µM, hits give high values. The procedure, abridged:
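The screen exposed genetically defined yeast (cln2 rad14) to test compounds and scored growth inhibition relative to vehicle-treated controls.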

Experiment [5] is described as follows: NCI Yeast Anticancer Drug Screen. Data for the bub3 strain (AID 167). To be noted: S. cerevisiae bub3 mutant strain, at 50.0 µM, hits give high values. The procedure, abridged:
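In this screen, a yeast mutant lacking normal mitotic checkpoint function is challenged with compound. Relative growth versus vehicle gives the inhibition value.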

Experiment [6] in a line: NCI Yeast Anticancer Drug Screen. Data for the mlh1 rad18 strain (AID 175). The following applies: S. cerevisiae mlh1 rad18 strain growth inhibition; at 50.0 µM; hits give high values. Put shortly:
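Compound-treated yeast growth, normalised to vehicle controls. Strain bears defined DNA repair mutations.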

Consider `CONS(=O)c1ccc(Cl)cc1` (stereo not given), for which the growth inhibition is 10.8% in experiment [1]; 28.2% in experiment [2]; 6.35% in experiment [3]; -27.2% in experiment [4]; 4.95% in experiment [5]; 11% in experiment [6].

Regarding `Clc1nncc2sc(-c3ccccc3)nc12`, the growth inhibition was 20.9% in experiment [1]; -1.7% in experiment [2]; 28.1% in experiment [3]; 17.4% in experiment [4]; 18.3% in experiment [5]; -18.3% in experiment [6].

As for `Nc1ccc(CCCCOc2ccccc2)cc1`, the growth inhibition in experiment [1] is 98.6% (active); in experiment [2], 99% (active); in experiment [3], 98.5% (active); in experiment [4] it was 98.5% (active); in experiment [5], 99% (active); in experiment [6] it was 98.4% (active).

Turning to `O=S(/C=C/C=C/S(=O)(=O)c1ccccc1)c1ccccc1` (stereo not given), the growth inhibition in experiment [1] was 18.1%; in experiment [2], 24.2%; in experiment [3] it was 30.5%; in experiment [4] it was 19.3%; in experiment [5] it was 43.4%; in experiment [6] it was 74% (active).

For `COC(=O)CC(C(C(=O)OC)C(=O)OC)N1C(=O)OCC1c1ccccc1` (stereo not given), the growth inhibition in experiment [1] is -16.6%; in experiment [2], -0.45%; in experiment [3], -29.1%; in experiment [4], -12.3%; in experiment [5], -17.9%; in experiment [6], -15.9%.

Consider `O=C(c1cccc([N+](=O)[O-])c1)N1CCOCC1`, for which the growth inhibition was -2.65% in experiment [1]; -10% in experiment [2]; 1.45% in experiment [3]; -36.4% in experiment [4]; 3.7% in experiment [5]; 14.1% in experiment [6].

On to `CCN(CC)S(=O)(=O)c1ccc(N)cc1`, for which the growth inhibition is 26.1% in experiment [1]; 2.15% in experiment [2]; 25.4% in experiment [3]; -13.9% in experiment [4]; -2.2% in experiment [5]; 8.4% in experiment [6].

Turning to `CCOc1c(OC)cc(-c2nc3n(n2)C(=O)C(CC)S3)cc1OC` (stereo not given), the growth inhibition in experiment [1] was -15.6%; in experiment [2] it was -17.4%; in experiment [3], -41.3%; in experiment [4], -4.85%; in experiment [5] it was -3.65%; in experiment [6] it was -4.2%.

As for `Cc1ccccc1C1(O)c2cccc3cccc(c23)C1(O)c1ccccc1C` (stereo not given), the growth inhibition was 2.95% in experiment [1]; 8.45% in experiment [2]; -7.45% in experiment [3]; -10.9% in experiment [4]; 10.9% in experiment [5]; -22.4% in experiment [6].

Consider `Cc1cc(N)ccc1[N+](=O)[O-]`, for which the growth inhibition in experiment [1] was 2.2%; in experiment [2], 31%; in experiment [3], 9%; in experiment [4] it was -29.1%; in experiment [5], 11.7%; in experiment [6], 1.75%.

On to `CCCCOC(=O)c1ccc(NC(=O)Nc2ccc([N+](=O)[O-])cc2OC)cc1`, for which the growth inhibition was -24.2% in experiment [1]; -11.1% in experiment [2]; -17.6% in experiment [3]; 50.7% in experiment [4]; -0.8% in experiment [5]; 6.05% in experiment [6].

As for `CN=C(C#N)c1ccccc1`, the growth inhibition was -10.6% in experiment [1]; -17.1% in experiment [2]; -2.6% in experiment [3]; -28.9% in experiment [4]; 8.7% in experiment [5]; -15.8% in experiment [6].

As to `Nc1cc2c3c(cccc3c1)NC2=O`, the growth inhibition in experiment [1] is 47.5%; in experiment [2] it was 14.4%; in experiment [3] it was 17.9%; in experiment [4] it was 11%; in experiment [5] it was -1.5%; in experiment [6] it was -12.9%.

As to `CCCC(C)C(=O)OCCCc1ccccc1` (stereo not given), the growth inhibition in experiment [1] is 7.55%; in experiment [2] it was -5.2%; in experiment [3] it was 2.9%; in experiment [4] it was -20.1%; in experiment [5] it was 18.8%; in experiment [6], 3.8%.

`CC(=O)N/N=C(\N)c1nc2c(n3nc(C)nc13)CCCC2`: the growth inhibition is -17.6% in experiment [1]; -19% in experiment [2]; -1.2% in experiment [3]; -18.4% in experiment [4]; -5.05% in experiment [5]; 5.5% in experiment [6].

As for `C1CC2N=NC1C21CC1.[Cl][Cu][Cl]`, the growth inhibition in experiment [1] was 1.2%; in experiment [2], 1.7%; in experiment [3], -3.75%; in experiment [4], -8.15%; in experiment [5], 8.7%; in experiment [6], -10%.

For `COc1cc2c(SCCN(C)C)nc3ccccc3c2c2ccccc12`, the growth inhibition in experiment [1] was 89.9% (active); in experiment [2], 92.3% (active); in experiment [3], 90.8% (active); in experiment [4] it was 87.8% (active); in experiment [5], 91.5% (active); in experiment [6], 89.1% (active).

Regarding `O=C(Nc1nc(=S)[nH][nH]1)C(=O)C(C(=O)c1ccc2ccccc2c1)C1OC(=O)c2ccccc21` (stereo not given), the growth inhibition was 28.6% in experiment [1]; 23.3% in experiment [2]; -6.5% in experiment [3]; -14.3% in experiment [4]; 3.75% in experiment [5]; 28.8% in experiment [6].

`Cc1ccc(S(=O)(=O)/N=C/[N-][n+]2cccc(C)c2)cc1`: the growth inhibition is 3.6% in experiment [1]; 8.8% in experiment [2]; 4.4% in experiment [3]; -14.6% in experiment [4]; 0.45% in experiment [5]; -4.2% in experiment [6].

As for `Oc1cc(O)cc(/C=C/c2ccc(O)c(O)c2)c1`, the growth inhibition in experiment [1] was 5.2%; in experiment [2] it was -2.35%; in experiment [3] it was 6%; in experiment [4], 5.95%; in experiment [5], 18.4%; in experiment [6], 18.6%.
